Screening results as filed in PubChem.
HT1080NT lethal – kills 2HG-producing HT-1080-NT fibrosarcoma cells; HT-1080-NT fibrosarcoma viability, CellTiter-Glo ATP luminescence, 48 h; Potency, µM (top dose mostly 46.1 µM), for the others: at the highest dose activity, negative = less viability, usual class: cytotoxic; 360,000 tested, 1.6% active;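 note: NT is the 2HG producing partner of a matched IDH1 knockdown line; potency is the fitted concentration of half-maximal effect; 0% = DMSO-treated cells and -100% = media-only wells without cells; nearly all actives have a fitted effect of over 55% in size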
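Fibrosarcoma NT cells, 750 per well in 5% FBS RPMI, were exposed to compound for 48 hours. Viability: CellTiter-Glo luminescence.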
ELG1 repair inh – ELG1-dependent DNA repair inhibition; AID 504467; Potency, µM (top dose mostly 46.1 µM), for the others: at the highest dose activity change, negative = inhibition, hits mostly inhibitors; HEK293T ELG1-luciferase reporter, luminescence, 16 h; DNA damage induced by 5-fluorouridine; 330,000 tested, 2.3% active; note: potency is the fitted concentration of half-maximal effect; nearly all actives have a fitted effect of over 55% in size
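Reporter activity after DNA damage by 5-fluorouridine is monitored. Compound-treated cells incubate 16 hr at 37 °C, then ONE-Glo is added for 30 min before luminescence reading.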
TDP1 cell noCPT – qHTS for Inhibitors of human tyrosyl-DNA phosphodiesterase 1 (TDP1): qHTS in cells in absence of CPT. 420,000 tested, 15% active. DT40 Tdp1-/- hTDP1 cells, no CPT, ATP luminescence, 48 h. Potency, µM (top dose mostly 46.2 µM), without a hit: at the top dose activity change, negative = growth inhibition, most hits filed as inhibitors. AID 686978, 2013; note: potency is the fitted concentration of half-maximal effect; nearly all actives have a fitted effect of over 55% in size
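Stably hTDP1-transfected Tdp1-null chicken DT40 cells were treated with library compounds minus camptothecin and grown for at least 48 hr at 37 °C, after which cellular ATP was quantified by luminescence.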
IL-1B inflam inh – blocks inflammasome-driven IL-1 beta release; THP-1 LPS/ATP IL-1B secretion, AlphaLISA, 16 h; active compounds read low; activity change, % at 57.5 µM; 360,000 tested, 4.7% active; AID 743279; in the data active = activity change below about -50%; inconclusive = mostly about -30% to -49%
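Secreted IL-1B measured by AlphaLISA bead assay after 16 h compound exposure of THP-1 cells; compounds (final up to 57.5 uM) added 1 h before LPS (250 ng/mL) and ATP (1.25 mM) stimulation; lower signal means less secretion.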
HT1080 IDH1KD tx – HT-1080 IDH1 knockdown cell toxicity (counter line); 360,000 tested, 2% active; HT-1080 IDH1 knockdown viability, ATP luminescence, 48 h; Potency, µM (doses to about 46.1 µM), without a hit: at the highest dose activity, negative = toxicity, actives largely listed as cytotoxic; AID 686971;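 note: potency is the fitted concentration of half-maximal effect; 0% = DMSO wells and -100% = cell-free medium wells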
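After a 2 h attachment period, IDH1KD HT-1080 cells took pin-transferred compound for 48 h at 37 °C; ATP-based luminescence after 10 min room-temperature reagent incubation reported viability.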
TDP1 cell CPT – growth inhibition of DT40 Tdp1-/-;hTDP1 cells with camptothecin (screen for TDP1 inhibitors). chicken DT40 Tdp1-/-;hTDP1 cells + 20 nM CPT, ATP luminescence, 48 h. Potency, µM (titrated, usually from 46.2 µM), for inactives: at the top dose activity change, negative = growth inhibition, most hits filed as inhibitors. 420,000 tested, 12% active. AID 686979; note: potency is the fitted concentration of half-maximal effect; nearly all actives have a fitted effect of over 55% in size
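Chicken DT40 Tdp1-/- cells complemented with human TDP1, 400 cells/well, exposed to compounds plus 20 nM camptothecin for at least 48 h at 37 C; viability read as ATP content by CellTiter-Glo luminescence.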
An asterisk follows results filed as active; [ ] = another dose, or the depositor's remark. Only some compounds are listed: those with a hit (about 19% of all), similar ones and a draw of the others. Unless noted, calls come from the whole dose curve; as a rule, active = well fitted curve in the direction sought with a large enough effect; inconclusive = small, poorly fitted or top-dose-only effect, or another doubt; inactive = no such curve, though single readings can be large; an effect the other way counts as inactive or inconclusive. Unless noted, % is set by controls: 0 for no effect and ±100 for the full control effect.

For COc1ccc(Oc2nnc(-c3ccc(C)cc3)c3ccccc23)cc1 the results were HT1080NT lethal -2.8%, ELG1 repair inh 10.5%, TDP1 cell noCPT inconclusive, IL-1B inflam inh 15.6, HT1080 IDH1KD tx -7.9% and TDP1 cell CPT inconclusive.
Cc1cc(S(=O)(=O)Nc2cc3c(cc2NCc2ccccc2)n(C)c(=O)n3C)ccc1F was read as TDP1 cell noCPT 11.6µM* and TDP1 cell CPT 7.31µM*.
Screening N#Cc1ccc(C(C(=O)NC2CCCCC2)n2c(=O)c(-c3cc4ccccc4[nH]3)nc3ccccc32)cc1 (stereo unspecified) returned HT1080NT lethal -24.6%, TDP1 cell noCPT 14.6µM*, IL-1B inflam inh -2.2, HT1080 IDH1KD tx -21.2% and TDP1 cell CPT 14.6µM*.
Screening COc1ccc(-c2nc3sc(CCNC(=O)C(=O)Nc4c(C)cccc4C)c(C)n3n2)cc1 returned TDP1 cell noCPT -12.6% and TDP1 cell CPT -5.8%.
Screening Cc1ccc(-c2csc3nc(C)n(N)c(=O)c23)o1 returned HT1080NT lethal -2.9%, ELG1 repair inh inconclusive, TDP1 cell noCPT -23.4%, IL-1B inflam inh 12.3, HT1080 IDH1KD tx 0.5% and TDP1 cell CPT -4.9%.
Cc1ccc(C(=O)N2CCc3cc(CNC(=O)CSc4ccccc4)ccc32)cc1 was read as TDP1 cell noCPT 14.6µM* and TDP1 cell CPT 14.6µM*.
Screening O=C(NCc1ccc(Cl)cc1)c1cnn2ccccc12 returned HT1080NT lethal -4.0%, ELG1 repair inh inconclusive, TDP1 cell noCPT -17.4%, IL-1B inflam inh -15.8, HT1080 IDH1KD tx -14.6% and TDP1 cell CPT inconclusive.
COc1ccc(NC(=O)Cn2nc(C)c3c(C)n(-c4ccccc4)nc3c2=O)cc1OC was read as TDP1 cell noCPT -24.9% and TDP1 cell CPT -4.4%.
For CCCCCc1c(-c2ccc(F)cc2)ncn1CCc1ccccc1OC the results were HT1080NT lethal inconclusive, TDP1 cell noCPT 18.4µM*, IL-1B inflam inh -50.8*, HT1080 IDH1KD tx inconclusive and TDP1 cell CPT 9.2µM*.
For C#CCOCCOCCOCCNc1nc(N2CCN(C(=O)[C@H]([C@@H](C)CC)n3cc(CCC(=O)O)nn3)CC2)nc(N2CCN(C(=O)[C@H](CCCCN)n3cc(CC(C)O)nn3)CC2)n1 (stereo partly specified) the results were HT1080NT lethal -3.7%, TDP1 cell noCPT -1.3%, IL-1B inflam inh 15.0, HT1080 IDH1KD tx -1.6% and TDP1 cell CPT -15.7%.
`COc1ccc(CN(Cc2ccccn2)C(=O)CN2C(=O)C(C)Oc3ccccc32)cc1` (stereo unspecified) gave HT1080NT lethal 6.0%, ELG1 repair inh inconclusive, TDP1 cell noCPT 20.6µM*, IL-1B inflam inh -4.9, HT1080 IDH1KD tx 9.8% and TDP1 cell CPT inconclusive.
`O=c1cc(CN2CCN(c3ccccc3)CC2)c2cc(O)c(-c3ccccc3)cc2o1` gave HT1080NT lethal -1.5%, ELG1 repair inh 16.4%, TDP1 cell noCPT 10.3µM*, IL-1B inflam inh 23.8, HT1080 IDH1KD tx -3.2%[9.24 µM] and TDP1 cell CPT 5.8µM*.
Screening CC(=O)c1cccc(-c2ccnc3c2CC(C(=O)NC(C)C)O3)c1 (stereo unspecified) returned HT1080NT lethal 0.3%, TDP1 cell noCPT 6.7%, IL-1B inflam inh 43.4, HT1080 IDH1KD tx 9.1% and TDP1 cell CPT 9.2%.
CC(C)(C)NCC(O)COc1ccccc1C1CCCC1 (stereo unspecified) was read as HT1080NT lethal inconclusive, ELG1 repair inh 8.6%, TDP1 cell noCPT 14.6µM*, IL-1B inflam inh -22.7, HT1080 IDH1KD tx inconclusive and TDP1 cell CPT inconclusive.
`O=C(Cc1ccc(-c2ccccc2)cc1)NCCS(=O)(=O)N1CCN(c2ccc(F)cc2)CC1` gave TDP1 cell noCPT -10.9% and TDP1 cell CPT 10.2%.
O=C(O)c1cc([N+](=O)[O-])c(N2CCCC2)c([N+](=O)[O-])c1 was read as HT1080NT lethal 4.0%, ELG1 repair inh 13.0%, TDP1 cell noCPT 11.9%, IL-1B inflam inh 25.6, HT1080 IDH1KD tx 13.8% and TDP1 cell CPT 2.5%.
Screening Cc1ccc(S(=O)(=O)Nc2ccc(N=Nc3ccc(O)cc3)cc2)cc1 returned HT1080NT lethal -16.5%, ELG1 repair inh inconclusive, TDP1 cell noCPT 4.1%, IL-1B inflam inh 0.0, HT1080 IDH1KD tx -17.3% and TDP1 cell CPT 12.5%.
For O=C(CCC1CCCCC1)NCCN1C2=NC[C@H](Cc3ccccc3)N2C[C@H]1Cc1ccc(O)cc1 the results were HT1080NT lethal -7.5%, ELG1 repair inh 0.5%, TDP1 cell noCPT 18.4µM*, IL-1B inflam inh -23.5, HT1080 IDH1KD tx 1.5% and TDP1 cell CPT 20.6µM*.
`COC(=O)C1=C(C)N(Cc2ccccc2)C(=NCc2ccccc2)N[C@H]1c1cccc(C(F)(F)F)c1` gave HT1080NT lethal inconclusive, ELG1 repair inh 26.8%, TDP1 cell noCPT 5.8µM*, IL-1B inflam inh inconclusive, HT1080 IDH1KD tx inconclusive and TDP1 cell CPT 5.8µM*.
N#CC1=C(SCC(=O)c2ccc(Cl)cc2)NC2=C(C(=O)CCC2)C1c1ccco1 (stereo unspecified) was read as HT1080NT lethal 18.4µM*, ELG1 repair inh inconclusive, TDP1 cell noCPT 5.8µM*, IL-1B inflam inh -88.1*, HT1080 IDH1KD tx 18.4µM* and TDP1 cell CPT 5.17µM*.
Screening c1ccc(Cn2nnnc2C(c2ccncc2)N2CCOCC2)cc1 (stereo unspecified) returned HT1080NT lethal 1.0%, ELG1 repair inh 3.3%, TDP1 cell noCPT -11.0%, IL-1B inflam inh -6.5, HT1080 IDH1KD tx 1.4% and TDP1 cell CPT -11.7%.
For CCOC(=O)c1cnc(-n2nc(C)cc2C)nc1N(CC)CC the results were HT1080NT lethal inconclusive, ELG1 repair inh inconclusive, TDP1 cell noCPT 16.4µM*, IL-1B inflam inh -4.8, HT1080 IDH1KD tx 1.58µM* and TDP1 cell CPT 23.1µM*.
For O=C(CCl)NNC(=O)c1c(O)c2ccccc2[nH]c1=O the results were HT1080NT lethal 11.6µM*, ELG1 repair inh 1.3%, TDP1 cell noCPT 5.17µM*, IL-1B inflam inh -101.9*, HT1080 IDH1KD tx 14.6µM* and TDP1 cell CPT 4.61µM*.
COC(=O)c1ccc2[nH]c3cccc(/C(=C/c4ccccc4)c4ccccc4)c3c2c1 was read as HT1080NT lethal inconclusive, ELG1 repair inh 14.9%, TDP1 cell noCPT inconclusive, IL-1B inflam inh -58.1*, HT1080 IDH1KD tx inconclusive and TDP1 cell CPT inconclusive.
